Sampled rows, rich in hits. Any-hit rate of the full collection: about 7.3%.
FLuc counter: qHTS profiling assay for firefly luciferase inhibitor/activator using purifed enzyme and Km concentrations of substrates (counterscreen for miR-21 project); hit rate 6.9% among 360,000; purified FLuc, Km substrates, luminescence inhibition; Potency, µM (titrated, usually from 57.5 µM), inactives show top-dose activity change, negative = inhibition, hits mostly inhibitors; Luciferin 4-monooxygenase (Photinus pyralis), P08659;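 further: plate controls were vehicle for no effect and reference inhibitor for full effect; nearly all actives have a fitted effect of over 55% in size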
Target sequence (P08659 whole entry, looked up): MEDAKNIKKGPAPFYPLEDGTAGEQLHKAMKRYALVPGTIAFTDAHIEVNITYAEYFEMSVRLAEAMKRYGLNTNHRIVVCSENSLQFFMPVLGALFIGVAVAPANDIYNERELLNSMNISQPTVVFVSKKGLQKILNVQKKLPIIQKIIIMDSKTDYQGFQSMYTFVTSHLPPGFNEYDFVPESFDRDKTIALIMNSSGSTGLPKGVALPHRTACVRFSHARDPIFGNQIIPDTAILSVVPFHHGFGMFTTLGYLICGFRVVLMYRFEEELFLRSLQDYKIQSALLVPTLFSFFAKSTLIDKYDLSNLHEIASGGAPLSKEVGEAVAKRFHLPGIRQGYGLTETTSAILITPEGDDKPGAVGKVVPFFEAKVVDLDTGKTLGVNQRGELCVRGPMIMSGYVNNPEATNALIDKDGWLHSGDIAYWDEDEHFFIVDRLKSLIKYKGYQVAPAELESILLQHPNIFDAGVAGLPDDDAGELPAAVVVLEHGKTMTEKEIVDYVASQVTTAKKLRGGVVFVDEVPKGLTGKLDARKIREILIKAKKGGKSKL
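Purified P. pyralis luciferase, 10 nM final, with Km-level 10 uM D-luciferin and 10 uM ATP in 50 mM Tris acetate pH 7.5, 10 mM Mg acetate, 0.01% Tween-20, 0.05% BSA; 6-point qHTS titration about 60 µM downward; luminescence read.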
NPC1 promoter act: qHTS Assay for NPC1 Promoter Activators; hit rate 2.4% among 320,000; Potency, µM (series often up to 9.22 µM), inactives show at the top dose activation, usual class: activators; Huh7 NPC1 promoter luciferase reporter, 24 h; further: % of control where 0% means no effect; nearly all actives have a fitted effect of over 60% in size
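Luminescence from an NPC1 promoter-driven luciferase reporter in stably transfected Huh7 cells was measured after 24 h compound treatment at 37 °C, followed by 10 min ambient incubation with luciferase detection reagent.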
Rab9 prom act: qHTS Assay for Rab9 Promoter Activators; Huh7 Rab9 promoter-luciferase reporter, luminescence, 24 h; Potency, µM (top dose mostly 9.22 µM), for inactives: top-dose activation, negative = inhibition, most hits filed as activators; hit rate 2.8% among 320,000; further: % of control where 0% means no effect; nearly all actives have a fitted effect of over 60% in size
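Huh7 cells stably carrying a Rab9 promoter-luciferase reporter, 1500 cells per well in OP-MEM I with 10% FBS, treated with compound 24 hours at 37C. Luciferase activity read by luminescence after 10 minutes with Amplite reagent.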
KinaseGlo FLuc: Counterscreen for Luciferase (Kinase-Glo TM) Inhibition | Kinase-Glo luciferase, ATP luminescence, 8 min | Potency, µM (titrated, usually from 38.3 µM), inactives show at the top dose activity change, negative = inhibition, actives largely listed as inhibitors | hit rate 0.28% among 200,000 | AID 1379, 2008; further: on the % scale 0 is the no-effect control and ±100 the full control effect; nearly all actives have a fitted effect of over 60% in size
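Recombinant Kinase-Glo luciferase, 10 uM ATP (linear range), luciferin; imidazole pH 7.2 / KCl / MgCl2 / Tween / BSA buffer; 8 min RT; luminescence.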
ELG1 genotoxic: qHTS screen for small molecules that induce genotoxicity in human embryonic kidney (HEK293T) cells expressing luciferase-tagged ELG1; Potency, µM (titrated, usually from 46 µM), for the others: at the highest dose activity change, positive = activation, most hits filed as activators; HEK293T ELG1-luciferase reporter, luminescence, 16 h; hit rate 1.3% among 330,000; further: % of control where 0% means no effect; nearly all actives have a fitted effect of over 60% in size
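Step 1: seed 2,000 HEK293T ELG1-luciferase cells per well. Step 2: add compound or DMSO, incubate 16 hr at 37 °C. Step 3: ONE-Glo, 30 min at room temperature, read luminescence.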
SMN2 splice enh: qHTS Assay for Enhancers of SMN2 Splice Variant Expression; HEK293 SMN2-luciferase splicing reporter, luminescence, 30-36 h; Potency, µM (titrated, usually from 46.1 µM), without a hit: at the top dose activity change, positive = activation, most hits filed as activators; hit rate 2.8% among 210,000; further: % of control where 0% means no effect; nearly all actives have a fitted effect of over 55% in size
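HEK293 cells carry an SMN2 minigene-luciferase reporter in which exon 7 inclusion puts luciferase in frame. Cells were seeded at 2000 cells/well, attached for 10-12 hours, then exposed to compounds for 30-36 hours at 37C before ONE-Glo luminescence.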
Active calls of the source: *; ? = inconclusive; / = no result given; [ ] = dose if it differs, or a comment. The call rests on the fitted dose curve; in most records, active means well fitted curve in the direction sought with a large enough effect; inconclusive means small, poorly fitted or top-dose-only effect, or another doubt; inactive means no such curve, though single readings can be large; an effect the other way counts as inactive or inconclusive. Potency means the concentration at half of the fitted maximal effect.

SMILES	FLuc counter	NPC1 promoter act	Rab9 prom act	KinaseGlo FLuc	ELG1 genotoxic	SMN2 splice enh
Cc1cc2nc(-c3ccc(SCc4ccc(C#N)cc4)nc3)[nH]c2cc1C	5.36µM*	-2.6%	-2.6%	-0.9%	0.6%	-25.8%
COc1ccc(C/C(N)=N/OC(=O)c2cccs2)cc1	-12.7%	9.8%	1.2%	1.0%	2.3%	/
Cc1nnc(NC(=O)c2ccc3c(c2)OCO3)s1	13.5µM*	?	3.55µM*	-13.1%	?	/
COc1cccc(/C=N/n2c(=S)n(C)c3ccccc32)c1OC	10.7µM*	-3.4%	-4.5%	-1.4%	2.6%	-24.9%
CCOc1ccccc1O[C@@H](c1ccccc1)[C@@H]1CNCCO1	/	/	/	-3.2%	/	/
COc1ccc(CCn2c3c(c(=O)[nH]c2=O)C(NC(=O)c2ccccc2F)(C(F)(F)F)C(=O)N3)cc1OC (stereo not drawn)	5.4%	/	/	/	/	-2.7%
C/C(=N\NC(=O)c1ccc(O)cc1)c1ccc(N2CCOCC2)cc1	?	9.2%	4.5%	/	3.6%	/
COc1cc(C(=O)CC2(O)C(=O)N(Cc3ccccc3Cl)c3ccccc32)cc(OC)c1OC (stereo not drawn)	-1.8%	/	/	/	/	-10.0%
Cc1ccc2nc(SCC(=O)c3cc(C)n(C)c3C)[nH]c2c1	-19.2%	6.5%	-1.4%	-3.8%	11.6%	11.0%
COc1ccc(-c2ccc(SCC(=O)NCc3ccco3)nn2)cc1	8.49µM*	21.2%	?	-5.0%	?	7.0%
COc1cc(/C=C(\C#N)C(=O)Nc2ccc3c(c2)OCCO3)ccc1O	0.269µM*	-4.6%	11.5%	/	5.2%	/
O=C(O)c1cc2ccccc2c(S(=O)(=O)O)c1O	/	/	/	-0.8%[7.66 µM]	/	-10.0%[9.22 µM]
COc1ccc(NC(=O)CCc2c(C)nc3c(-c4ccc(F)cc4)c(C)nn3c2C)c(OC)c1	-2.1%	/	/	/	/	-12.6%
CC(C)Cn1cc(NC(=O)NCc2cccc(Cl)c2)c2ccccc2c1=O	2.8%	/	/	/	/	/
O=C(Nc1ccccc1F)c1ccc(-c2ccccc2)s1	1.51µM*	/	/	/	/	?
O=C(CSc1ccc(-c2nc3ccccc3[nH]2)cn1)Nc1ccc(S(=O)(=O)NC2CC2)cc1	1.51µM*	-0.6%	2.2%	-5.5%	0.5%	44.1%
CCOc1ccc(-c2nc(CCl)cs2)cc1	3.01µM*	?	2.24µM*	-5.4%	?	?
CCCc1cc(=O)oc2c(C)c(OCC(=O)N3CCC[C@@H]3C(=O)O)ccc12	5.7%	-6.1%	-2.4%	/	3.8%	/
O=C(N/N=C/c1ccccn1)c1cccs1	19µM*	5.5%	7.3%	?	?	-44.9%
COCCn1c(SCc2nc3ccccc3s2)nc2ccccc21	12µM*	?	3.55µM*	-0.5%	?	10.2%
CCOc1ccc(OCC)c(NS(=O)(=O)c2ccc3c(c2)CCCN3C(C)=O)c1	-5.8%	/	/	/	/	/
O=C(N/N=C/c1ccccc1[N+](=O)[O-])c1ccc2nc[nH]c2c1	13.5µM*	?	2.82µM*	/	?	/
O=C(N/N=C\c1cn[nH]c1-c1ccccc1)c1cccs1	23.9µM*	0.1%	0.7%	0.0%	12.6%	19.4%
Cc1ccc(CNC(=O)CSc2nc3c(sc4ccccc43)c(=O)n2CCCOC(C)C)cc1	-2.1%	/	/	/	/	/
Cn1c(C(=O)NN)cc2cc(Oc3ccccc3)ccc21	-4.3%	3.1%	2.3%	/	-2.8%	/
SMILES	FLuc counter	NPC1 promoter act	Rab9 prom act	KinaseGlo FLuc	ELG1 genotoxic	SMN2 splice enh
COc1ccc(N2CCN(c3oc(/C=C/c4cc(OC)c(OC)c(OC)c4)nc3C#N)CC2)cc1	-5.1%	/	/	/	/	-10.0%
COc1ccc(/C(N)=N/OC(=O)c2cccc([N+](=O)[O-])c2)cc1	19µM*	10.8%	13.2%	-1.9%	?	?
CN1CCN(C(=O)c2cccc(COc3cc(Cl)ccc3Cl)c2)CC1	?	3.16µM*	1.12µM*	3.1%	?	10µM*
CN(C)[C@H]1C(=O)C(C(=O)NCN2CCCC2)=C(O)[C@]2(O)C(=O)C3=C(O)c4c(O)cccc4[C@@](C)(O)[C@H]3C[C@@H]12	/	/	/	-3.8%[17.1 µM]	/	-12.2%[20.6 µM]
O=[N+]([O-])c1cccnc1NCCc1c[nH]c2ccccc12	?	3.55µM*	2.51µM*	/	13µM*	/
N#C/C(=C\c1ccc(Sc2ccccc2)o1)c1nc2ccccc2[nH]1	2.69µM*	2.82µM*	2.24µM*	-15.7%	?	11.2µM*
O=C1c2ccccc2C(=O)C1c1ccccn1	10.7µM*	2.51µM*	1.41µM*	/	?	/
O=C(N/N=C\c1cn[nH]c1-c1ccccc1)c1cccnc1	?	-2.8%	-5.6%	-5.3%	-1.6%	-12.9%
Cc1cc(C)cc(NC(=O)Cc2noc3ccccc23)c1	-16.7%	/	/	/	/	/
NC1=NC(=Nc2ccc(Cl)cc2)c2ccccc21	7.57µM*	-2.0%	-5.3%	-3.0%	17.2%	6.7%
CCN(CC)S(=O)(=O)c1ccc2c(c1)N(CC(=O)Nc1c(C)cccc1C)C(=O)C1CCCN21 (stereo not drawn)	1.3%	/	/	/	/	0.7%
CCOc1ccc(S(=O)(=O)N(CC(=O)Nc2ccc3c(c2)OCO3)c2ccccc2)cc1	-0.9%	/	/	/	/	-0.1%
Cc1ccn2cc(CSc3ccccc3)nc2c1	4.78µM*	1.26µM*	1.41µM*	-8.5%	3.66µM*	12.6µM*
N#C/C(=C/c1ccc(O)c(O)c1)c1nc2ccccc2[nH]1	6.75µM*	-0.4%	-5.2%	/	18.4%	/
